About 13,000 (27%) of roughly 48,000 compounds showed an effect of 50% or more. The list shows a part of the results.
Tested on: Wolbachia pipientis
Assay: Anti-Wolbachia Cell-Based Screen
Type: functional
Set-up: scale not given: in the data most compounds retested in dose-response had high values
Settings: 5 µM

Row | Structure (SMILES) | Percent Effect
1 | Cc1ccccc1C(C(=O)N(C)Cc1cnn(C)c1)N(C)C (configuration not stated) | -13.96%
2 | Clc1ccc2cccnc2c1CN1CCCC(Cn2cncn2)C1 (configuration not stated) | -4.204%
3 | CC(C)NC(=O)c1ccc2c(c1)nc1n2CCN(C(C)C)C1 | -1.576%
4 | O=C(NCc1ccccc1)N1Cc2nc(COCC3CC3)oc2C1 | 6.767%
5 | CN(C)c1ccnc(C2CCCN2)n1.Cl (configuration not stated) | 126.4%
6 | Cc1cnn(CC2CN(Cc3nnc(C(C)C)o3)CCO2)c1 (configuration not stated) | 101.2%
7 | CC1CN(c2ccc(CNC(=O)c3ccn(C)c(=O)c3)cn2)CCO1 (configuration not stated) | -2.154%
8 | COCC1CN(C(=O)CS(C)(=O)=O)Cc2ncn(CC3CC3)c21 (configuration not stated) | 98.19%
9 | CS(=O)(=O)CCC(=O)N(CCc1cccc(F)c1)C1CC1 | 102.1%
10 | O=C(CCc1cccs1)N1CCC(N2CCNC2=O)CC1 | 8.278%
11 | Cc1ncc(CNC(=O)Cc2ccsc2)c(C2CCCN2C)n1 (configuration not stated) | 124.7%
12 | CCc1ccc(S(=O)(=O)Nc2cc(C(=O)O)c(F)cc2F)s1 | -4.689%
13 | CC(=O)N(C)C(c1cccnc1)c1ccc(F)c(F)c1 (configuration not stated) | 0.3352%
14 | O=C(NCCc1cccnc1)C1CCCN(Cc2ccco2)C1 (configuration not stated) | -20.69%
15 | CCc1ccc(CN2C[C@@H]3OCCN(c4ccnc(N(C)C)n4)[C@@H]3C2)o1.O=C(O)C(F)(F)F | 11.89%
16 | CN(C)C(=O)CN1CCc2ncnc(C3CC3)c2CC1 | 106.4%
17 | CCO[C@H]1CO[C@@]2(CCCN(Cc3nc(C)cs3)C2)C1.O=C(O)C(F)(F)F | -3.246%
18 | O=C(C1CC1)N1CC[C@@H]2[C@H](CC1)N(Cc1cccnc1)CCS2(=O)=O.O=C(O)C(F)(F)F.O=C(O)C(F)(F)F | 101.3%
19 | COc1cccc(-c2noc(C3CCN(Cc4cccs4)C3)n2)c1.Cl (configuration not stated) | 4.787%
20 | Cl.Cn1nc(C2CCN(C(=O)CN3CCCCC3)CC2)c2cccnc21 | 113.3%
21 | Nc1ncc(-c2ccc(C(F)(F)F)cc2)c(C2CCCNC2)n1 (configuration not stated) | 52.9%
22 | CC(=O)Nc1ccc(CNC(=O)CNCc2sc(C)nc2C)cc1 | -27.38%
23 | CCC(C)N1CCC(Oc2ccc(C(=O)NCCN(C)C)cc2Cl)CC1 (configuration not stated) | 0.8675%

Row | Structure (SMILES) | Percent Effect
24 | O=C(c1cncc(N2CCC(O)(CO)CC2)n1)N1CCCC1 | -6.183%
25 | COCCN1CCC(Cc2cncc(-c3ccc(C(=O)O)cc3)n2)C1 (configuration not stated) | -8.312%
26 | O=C(CN1C(=O)CCC1=O)NCCc1nc(C2CC2)cc(C(F)(F)F)n1 | 102.8%
27 | CN(C)C(=O)CN1CCC2(C1)CN(CC1CCOCC1)C2 | -9.984%
28 | CSc1ccc(-c2cc(CN)nc3ccnn23)cc1.Cl | 95%
29 | Cc1c[nH]c(CN2CCOC(c3ccc(F)cc3)C2)c(C)c1=O (configuration not stated) | 1.733%
30 | CS(=O)(=O)N1CCCC(C(=O)Nc2cnn(COCC(F)(F)F)c2)C1 (configuration not stated) | 96.9%
31 | CCOC(=O)NCCC(=O)NCc1ccc(Oc2cccc(F)c2)nc1 | 3.713%
32 | Cc1ccccc1C(=O)N1C[C@@H]2C[C@@H](C)O[C@@H]2C1 | -6.005%
33 | CCN(C)C[C@@H]1CN(S(=O)(=O)c2ccc(C#N)cc2)C[C@@H]1CO | -9.397%
34 | CC1=C(C#N)C(=O)NC(=O)/C1=C\c1c(C)nn(-c2ccccc2)c1O | 95.98%
35 | CCn1c(=O)nc2n1C(=O)N(c1cccc(Cl)c1)C2 | 5.675%
36 | CC(c1ccco1)N(C(=O)NCc1ccon1)C1CC1 (configuration not stated) | 5.216%
37 | COc1ccc(CC(=O)N2CCc3nc(C(=O)N(C)C)sc3CC2)cc1 | -11.26%
38 | CN1CCN(c2ncnc3c2CCN(S(=O)(=O)C2CC2)CC3)CC1.O=C(O)C(F)(F)F | 114.5%
39 | OCC1(CC2CC2)CCCN(Cc2cnc(C3CCCCC3)nc2)C1 (configuration not stated) | -2.459%
40 | CC(C)(C)CC(=O)NCC(=O)NS(=O)(=O)c1cccnc1 | -1.885%
41 | c1ccc2nc(N3CCCCC3)c(NCc3nnc4n3CCC4)nc2c1 | -16.15%
42 | COCC(Nc1ncnc2sc(C(=O)O)c(C)c12)c1ccnn1C (configuration not stated) | 6.074%
43 | CSCC[C@H](N)C(=O)N1CC(Oc2ccccc2C)C1 | -5.947%
44 | O=C(c1ccccn1)N1C[C@@H]2CC[C@H](C1)N(C(=O)CCc1ccsc1)C2 | -35.6%
45 | O=C1COc2ccc(S(=O)(=O)N3CCOCC3)c3c2N1CCC3 | 16.87%
46 | CC(O)CN(CC(=O)NC1CCCCC1)c1ccccc1 (configuration not stated) | -11.54%

Row | Structure (SMILES) | Percent Effect
47 | CCCS(=O)(=O)N1CCO[C@H]2[C@H](OCc3ccccn3)CC[C@@H]21.O=C(O)C(F)(F)F | -14.38%
48 | CC(C)OCCCNC(=O)CS(=O)(=O)Cc1ccc(Cl)cc1 | 111.2%
49 | Cl.c1nc(CCC2CCCN2)cc(N2CCCCCC2)n1 (configuration not stated) | 105.3%
50 | Fc1cc(CNc2nncs2)ccc1Cl | -25.14%
51 | Cc1cccc(S(=O)(=O)N2C[C@@H]3C[C@@H](c4nc(C)no4)O[C@@H]3C2)c1 | 113.1%
52 | Cl.c1csc(-c2noc(C3CCCNC3)n2)c1 (configuration not stated) | 100.6%
53 | CC[C@H](C)[C@H](N)C(=O)N1CC(=O)c2sc(Nc3ccc(F)cc3)nc2C1 | 106.2%
54 | CCc1cnc(N2C[C@H]3C[C@H](C(=O)NCC(C)C)[C@@H](C2)O3)nc1 | -2.395%
55 | CN(C)S(=O)(=O)N1CCC(Oc2cnccn2)CC1 | 2.095%
56 | Cc1nc(CN(CCc2ccccc2)C2CCN(C)CC2)no1 | -15.44%
57 | CC(C)CS(=O)(=O)N1CCC2(CN(c3cccc(F)c3)C(=O)CN2C)C1.O=C(O)C(F)(F)F (configuration not stated) | 10.41%
58 | Cc1cnc(CNC(=O)N(Cc2ccccc2)CC(C)(C)O)s1 | -9.272%
59 | CC1CCN(c2nc(O)cc(C3CC(=O)N(C4CCCCC4)C3)n2)CC1 (configuration not stated) | 162.6%
60 | NC(=O)c1ccc(C(=O)N2CCCCC2C2OCCO2)cc1 (configuration not stated) | -10.24%
61 | CN(CCOc1cccc(CN)c1)C1CCOCC1 | 3.585%
62 | COCCS(=O)(=O)NCc1ccc(N(C)C)c(C)c1 | 78.12%
63 | Cc1cnc(N2CCN(C)CC2)nc1-c1ccnn1C | -36.32%
64 | COc1ccc(CNC(=O)NCC(O)(c2cccs2)C2CC2)cc1 (configuration not stated) | 11.16%
65 | Cc1ccsc1C(=O)N1CC2CC1(C(=O)NCC1CC1)C2 | -19.62%
66 | Cc1nsc(NCc2ccc(CS(=O)(=O)NC(C)C)cc2)n1 | -12.57%
67 | COCCOCC(=O)Nc1cc(C)ccc1F | 111.1%

Source: ChEMBL document CHEMBL3988442, “University of Dundee, Small-Polar-MMV Screening Library” (2021)
